How the values were obtained:
Test in all cases: DAPPL (digital affinity profiling via proximity ligation, sequencing); 10 mM Tris-HCl pH 7.5, 50 mM NaCl, 1 mM DTT, 4% glycerol, room temperature, 30 min; GST-TFs on glutathione beads, 16-mer random dsDNA library, 0.1% formaldehyde crosslink after washing; high values mean tight binding
FLI1 = target: T1, FLI1 (Homo sapiens, UniProt Q01543 1-452); conditions: protein: recombinant; tags: N-terminal GST; dsDNA, one strand shown
T1 sequence: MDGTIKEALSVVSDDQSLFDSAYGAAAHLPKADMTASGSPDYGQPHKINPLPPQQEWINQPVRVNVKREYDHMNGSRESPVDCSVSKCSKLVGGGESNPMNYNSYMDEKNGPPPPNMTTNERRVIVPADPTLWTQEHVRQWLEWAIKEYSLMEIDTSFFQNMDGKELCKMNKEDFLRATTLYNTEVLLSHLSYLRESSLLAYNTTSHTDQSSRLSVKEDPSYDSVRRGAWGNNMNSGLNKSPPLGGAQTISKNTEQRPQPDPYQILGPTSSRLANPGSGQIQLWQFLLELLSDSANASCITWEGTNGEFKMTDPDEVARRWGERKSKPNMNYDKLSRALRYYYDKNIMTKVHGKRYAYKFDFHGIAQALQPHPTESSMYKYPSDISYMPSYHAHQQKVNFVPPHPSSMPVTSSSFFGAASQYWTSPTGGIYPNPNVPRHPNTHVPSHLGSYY
Summary of the method: (§1)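 Human transcription factors carrying a GST fusion were produced in yeast, bound to glutathione beads, tagged with DNA barcodes and pooled together with a tag-only sample. Each pool was held with 200 nmole of a random double-stranded 16-mer DNA library in Tris/NaCl/DTT/glycerol buffer for 30 min at room temperature, then washed, crosslinked in 0.1% formaldehyde, proximity-ligated with BsaI/T4 ligase (1 h, 37 °C), PCR-amplified and sequenced on an Illumina NextSeq500. Binding signal is the read frequency of each hexamer for a given factor divided by its frequency in the tag-only sample.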

ELK1 = target: T2, ELK1 (Homo sapiens, UniProt P19419 1-428); conditions: protein: recombinant; tags: N-terminal GST; dsDNA, one strand shown
T2 sequence: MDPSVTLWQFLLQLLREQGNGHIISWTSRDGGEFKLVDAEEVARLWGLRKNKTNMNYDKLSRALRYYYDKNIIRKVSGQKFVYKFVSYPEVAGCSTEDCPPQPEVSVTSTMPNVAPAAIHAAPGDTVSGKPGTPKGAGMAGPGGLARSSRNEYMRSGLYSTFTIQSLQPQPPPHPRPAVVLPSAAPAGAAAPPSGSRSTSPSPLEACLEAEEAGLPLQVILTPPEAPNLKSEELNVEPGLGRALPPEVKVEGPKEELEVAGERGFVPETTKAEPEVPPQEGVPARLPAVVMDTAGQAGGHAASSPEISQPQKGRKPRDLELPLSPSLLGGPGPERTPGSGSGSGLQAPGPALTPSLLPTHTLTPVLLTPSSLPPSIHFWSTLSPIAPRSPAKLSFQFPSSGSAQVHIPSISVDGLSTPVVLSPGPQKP
Summary of the method: as §1

GABPA = target: T3, GABPA (Homo sapiens, UniProt Q06546 1-454); conditions: protein: recombinant; tags: N-terminal GST; dsDNA, one strand shown
T3 sequence: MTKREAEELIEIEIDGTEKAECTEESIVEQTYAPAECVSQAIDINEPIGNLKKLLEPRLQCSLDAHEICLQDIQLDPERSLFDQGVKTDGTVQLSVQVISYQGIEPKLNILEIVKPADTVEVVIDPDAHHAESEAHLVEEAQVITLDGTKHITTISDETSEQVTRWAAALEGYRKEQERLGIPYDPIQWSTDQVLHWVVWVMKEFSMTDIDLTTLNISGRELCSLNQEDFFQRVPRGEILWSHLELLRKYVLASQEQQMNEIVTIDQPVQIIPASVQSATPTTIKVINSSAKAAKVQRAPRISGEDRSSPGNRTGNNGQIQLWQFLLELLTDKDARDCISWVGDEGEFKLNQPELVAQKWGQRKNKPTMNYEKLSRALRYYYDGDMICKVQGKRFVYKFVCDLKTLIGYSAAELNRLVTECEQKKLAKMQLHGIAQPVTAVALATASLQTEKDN
Summary of the method: as §1

ERG = target: T4, ERG (Homo sapiens, UniProt P11308 1-479); conditions: protein: recombinant; tags: N-terminal GST; dsDNA, one strand shown
T4 sequence: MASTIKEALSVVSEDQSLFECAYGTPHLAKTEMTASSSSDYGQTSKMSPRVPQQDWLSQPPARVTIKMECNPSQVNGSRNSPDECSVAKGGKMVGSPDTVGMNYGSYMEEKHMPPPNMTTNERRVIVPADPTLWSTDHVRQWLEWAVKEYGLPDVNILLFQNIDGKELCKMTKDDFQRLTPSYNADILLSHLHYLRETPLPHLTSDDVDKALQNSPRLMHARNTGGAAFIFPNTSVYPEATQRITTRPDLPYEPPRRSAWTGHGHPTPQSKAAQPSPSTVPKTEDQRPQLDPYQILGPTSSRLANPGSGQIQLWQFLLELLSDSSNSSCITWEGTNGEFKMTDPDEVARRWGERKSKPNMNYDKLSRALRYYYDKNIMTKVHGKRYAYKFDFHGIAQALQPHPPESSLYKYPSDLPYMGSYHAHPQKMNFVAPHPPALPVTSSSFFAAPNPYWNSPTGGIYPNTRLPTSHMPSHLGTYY
Summary of the method: as §1

ELF1 = ELF1 (Homo sapiens, UniProt P32519 1-619); conditions: protein: recombinant; tags: N-terminal GST; dsDNA, one strand shown
Sequence of ELF1 (P32519 whole entry): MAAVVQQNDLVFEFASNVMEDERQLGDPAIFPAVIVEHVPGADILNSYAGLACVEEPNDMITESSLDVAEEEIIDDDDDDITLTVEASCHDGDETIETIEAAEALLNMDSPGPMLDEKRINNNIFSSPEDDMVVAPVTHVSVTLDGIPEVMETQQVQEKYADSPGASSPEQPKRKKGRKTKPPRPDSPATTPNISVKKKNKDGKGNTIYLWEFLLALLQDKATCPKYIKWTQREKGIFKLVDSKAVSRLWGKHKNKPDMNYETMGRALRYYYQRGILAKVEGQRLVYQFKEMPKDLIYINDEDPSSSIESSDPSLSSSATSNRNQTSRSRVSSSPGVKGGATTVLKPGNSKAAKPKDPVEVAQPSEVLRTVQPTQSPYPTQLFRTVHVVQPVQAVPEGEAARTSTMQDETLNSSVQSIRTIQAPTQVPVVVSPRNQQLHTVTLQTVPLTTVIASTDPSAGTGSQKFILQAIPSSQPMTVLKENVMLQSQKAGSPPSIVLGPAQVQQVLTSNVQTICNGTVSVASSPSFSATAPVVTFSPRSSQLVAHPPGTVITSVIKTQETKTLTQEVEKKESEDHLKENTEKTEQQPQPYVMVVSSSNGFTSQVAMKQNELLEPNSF
Summary of the method: as §1

EHF = target: T5, EHF (Homo sapiens, UniProt Q9NZC4 1-300); conditions: protein: recombinant; tags: N-terminal GST; dsDNA, one strand shown
T5 sequence: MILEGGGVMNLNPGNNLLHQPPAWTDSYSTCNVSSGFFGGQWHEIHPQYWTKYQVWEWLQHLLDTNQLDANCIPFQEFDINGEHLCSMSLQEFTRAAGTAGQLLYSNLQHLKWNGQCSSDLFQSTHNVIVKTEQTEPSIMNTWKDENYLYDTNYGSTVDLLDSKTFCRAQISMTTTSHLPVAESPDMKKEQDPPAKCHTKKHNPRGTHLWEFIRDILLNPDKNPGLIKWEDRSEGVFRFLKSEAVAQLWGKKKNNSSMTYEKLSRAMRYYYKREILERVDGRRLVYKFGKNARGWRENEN
Summary of the method: as §1

SPI1 = SPI1 (Homo sapiens, UniProt P17947 1-270); conditions: protein: recombinant; tags: N-terminal GST; dsDNA, one strand shown
Summary of the method: as §1

SPIB = SPIB (Homo sapiens, UniProt Q01892 1-262); conditions: protein: recombinant; tags: N-terminal GST; dsDNA, one strand shown
Sequence of SPIB (Q01892 whole entry): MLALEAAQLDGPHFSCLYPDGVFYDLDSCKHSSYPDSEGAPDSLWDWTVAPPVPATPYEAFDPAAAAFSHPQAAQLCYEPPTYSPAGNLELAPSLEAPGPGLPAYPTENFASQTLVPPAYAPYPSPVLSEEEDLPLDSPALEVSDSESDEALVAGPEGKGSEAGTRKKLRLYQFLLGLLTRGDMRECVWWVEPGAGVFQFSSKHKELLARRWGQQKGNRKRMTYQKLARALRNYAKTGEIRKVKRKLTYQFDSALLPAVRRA
Summary of the method: as §1

ELK3 = target: T6, ELK3 (Homo sapiens, UniProt P41970 1-407); conditions: protein: recombinant; tags: N-terminal GST; dsDNA, one strand shown
T6 sequence: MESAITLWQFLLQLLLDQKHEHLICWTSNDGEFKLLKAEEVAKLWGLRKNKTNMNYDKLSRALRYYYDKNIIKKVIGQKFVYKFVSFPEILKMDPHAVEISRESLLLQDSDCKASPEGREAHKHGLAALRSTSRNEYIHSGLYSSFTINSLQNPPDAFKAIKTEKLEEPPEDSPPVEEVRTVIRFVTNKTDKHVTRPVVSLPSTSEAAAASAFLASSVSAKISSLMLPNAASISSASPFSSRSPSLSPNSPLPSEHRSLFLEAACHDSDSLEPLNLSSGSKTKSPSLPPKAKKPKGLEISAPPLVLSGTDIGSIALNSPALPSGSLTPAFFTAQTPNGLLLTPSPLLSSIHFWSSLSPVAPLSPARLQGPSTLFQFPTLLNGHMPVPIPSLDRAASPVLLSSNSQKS
Summary of the method: as §1

FEV = target: T7, FEV (Homo sapiens, UniProt Q99581 1-238); conditions: protein: recombinant; tags: N-terminal GST; dsDNA, one strand shown
T7 sequence: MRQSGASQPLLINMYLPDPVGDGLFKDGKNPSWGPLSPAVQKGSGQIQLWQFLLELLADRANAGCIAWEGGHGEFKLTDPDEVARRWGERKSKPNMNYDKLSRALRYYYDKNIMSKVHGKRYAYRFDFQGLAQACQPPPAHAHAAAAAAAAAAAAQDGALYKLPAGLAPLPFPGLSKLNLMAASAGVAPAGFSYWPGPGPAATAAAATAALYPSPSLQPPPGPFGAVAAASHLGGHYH
Summary of the method: as §1

ETV5 = ETV5 (Homo sapiens, UniProt P41161 1-510); conditions: protein: recombinant; tags: N-terminal GST; dsDNA, one strand shown
Sequence of ETV5 (P41161 whole entry): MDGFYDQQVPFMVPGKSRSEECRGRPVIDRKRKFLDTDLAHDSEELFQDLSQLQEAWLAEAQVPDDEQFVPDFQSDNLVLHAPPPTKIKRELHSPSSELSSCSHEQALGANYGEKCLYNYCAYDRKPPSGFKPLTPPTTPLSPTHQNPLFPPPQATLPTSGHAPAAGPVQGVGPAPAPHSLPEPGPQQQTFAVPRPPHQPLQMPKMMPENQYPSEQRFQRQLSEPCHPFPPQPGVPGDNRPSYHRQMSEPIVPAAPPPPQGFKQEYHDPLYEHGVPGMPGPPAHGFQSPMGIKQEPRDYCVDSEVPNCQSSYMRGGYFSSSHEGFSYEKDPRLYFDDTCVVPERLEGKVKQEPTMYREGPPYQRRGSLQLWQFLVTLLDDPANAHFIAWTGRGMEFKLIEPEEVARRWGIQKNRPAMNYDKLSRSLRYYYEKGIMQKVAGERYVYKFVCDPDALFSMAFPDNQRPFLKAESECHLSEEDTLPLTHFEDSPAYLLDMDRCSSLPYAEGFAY
Summary of the method: as §1

HSF1 = HSF1 (Homo sapiens, UniProt Q00613 1-529); conditions: protein: recombinant; tags: N-terminal GST; chain copies: 3; dsDNA, one strand shown
Sequence of HSF1 (Q00613 whole entry): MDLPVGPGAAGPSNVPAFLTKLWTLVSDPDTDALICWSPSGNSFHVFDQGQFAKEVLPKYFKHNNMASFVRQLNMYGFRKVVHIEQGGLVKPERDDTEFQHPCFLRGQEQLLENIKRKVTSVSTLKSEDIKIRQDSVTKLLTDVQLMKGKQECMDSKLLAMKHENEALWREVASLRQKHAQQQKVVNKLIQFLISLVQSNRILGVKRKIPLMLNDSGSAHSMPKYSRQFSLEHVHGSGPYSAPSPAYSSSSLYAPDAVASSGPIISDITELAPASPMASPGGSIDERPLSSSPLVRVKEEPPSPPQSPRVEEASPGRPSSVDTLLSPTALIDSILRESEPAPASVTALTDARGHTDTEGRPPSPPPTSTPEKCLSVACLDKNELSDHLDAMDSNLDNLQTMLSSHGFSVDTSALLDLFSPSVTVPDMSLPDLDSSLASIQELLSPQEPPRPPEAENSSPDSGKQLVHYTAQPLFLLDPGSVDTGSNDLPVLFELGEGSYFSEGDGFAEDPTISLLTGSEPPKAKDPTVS
Summary of the method: as §1

SPIC = target: T8, SPIC (Homo sapiens, UniProt Q8N5J4 1-248); conditions: protein: recombinant; tags: N-terminal GST; dsDNA, one strand shown
T8 sequence: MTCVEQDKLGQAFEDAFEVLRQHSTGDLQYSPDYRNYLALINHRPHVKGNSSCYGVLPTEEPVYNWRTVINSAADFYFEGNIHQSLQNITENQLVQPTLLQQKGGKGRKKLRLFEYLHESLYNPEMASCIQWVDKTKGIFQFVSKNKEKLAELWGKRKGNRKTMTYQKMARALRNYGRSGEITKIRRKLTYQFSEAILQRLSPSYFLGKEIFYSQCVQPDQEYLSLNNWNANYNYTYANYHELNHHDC
Summary of the method: as §1

ELF4 = ELF4 (Homo sapiens, UniProt Q99607 1-663); conditions: protein: recombinant; tags: N-terminal GST; dsDNA, one strand shown
Sequence of ELF4 (Q99607 whole entry): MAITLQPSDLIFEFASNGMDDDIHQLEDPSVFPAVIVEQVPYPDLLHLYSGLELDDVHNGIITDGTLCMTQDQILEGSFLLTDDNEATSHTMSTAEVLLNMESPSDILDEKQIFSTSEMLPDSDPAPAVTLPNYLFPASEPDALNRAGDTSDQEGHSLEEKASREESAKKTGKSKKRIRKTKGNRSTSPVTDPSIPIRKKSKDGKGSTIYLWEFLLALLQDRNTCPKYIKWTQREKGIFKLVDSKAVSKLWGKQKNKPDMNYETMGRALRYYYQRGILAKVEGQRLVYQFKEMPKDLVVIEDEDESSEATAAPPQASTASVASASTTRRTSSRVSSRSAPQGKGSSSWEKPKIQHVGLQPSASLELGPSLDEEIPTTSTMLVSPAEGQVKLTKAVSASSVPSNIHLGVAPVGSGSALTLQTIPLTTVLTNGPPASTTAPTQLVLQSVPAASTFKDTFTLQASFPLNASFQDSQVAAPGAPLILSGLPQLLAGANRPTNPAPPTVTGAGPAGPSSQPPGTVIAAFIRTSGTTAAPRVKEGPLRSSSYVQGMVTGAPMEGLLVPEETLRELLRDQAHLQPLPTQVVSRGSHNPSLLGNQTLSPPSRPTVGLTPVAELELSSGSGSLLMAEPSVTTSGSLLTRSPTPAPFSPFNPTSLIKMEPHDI
Summary of the method: as §1

ELK4 = target: T9, ELK4 (Homo sapiens, UniProt P28324-2 1-405); conditions: protein: recombinant; tags: N-terminal GST; dsDNA, one strand shown
T9 sequence: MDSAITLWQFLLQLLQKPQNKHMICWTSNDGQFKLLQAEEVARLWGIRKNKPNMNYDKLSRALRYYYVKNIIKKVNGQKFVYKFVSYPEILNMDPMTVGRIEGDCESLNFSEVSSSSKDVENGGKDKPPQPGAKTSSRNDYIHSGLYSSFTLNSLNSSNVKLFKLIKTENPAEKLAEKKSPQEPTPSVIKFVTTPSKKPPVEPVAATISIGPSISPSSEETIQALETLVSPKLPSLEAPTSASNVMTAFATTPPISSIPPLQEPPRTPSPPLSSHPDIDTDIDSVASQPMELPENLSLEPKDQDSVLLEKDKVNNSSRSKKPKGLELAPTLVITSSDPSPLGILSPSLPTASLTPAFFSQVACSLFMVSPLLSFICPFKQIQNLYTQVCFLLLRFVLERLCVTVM
Summary of the method: as §1

ETV2 = target: T10, ETV2 (Homo sapiens, UniProt O00321 1-342); conditions: protein: recombinant; tags: N-terminal GST; dsDNA, one strand shown
T10 sequence: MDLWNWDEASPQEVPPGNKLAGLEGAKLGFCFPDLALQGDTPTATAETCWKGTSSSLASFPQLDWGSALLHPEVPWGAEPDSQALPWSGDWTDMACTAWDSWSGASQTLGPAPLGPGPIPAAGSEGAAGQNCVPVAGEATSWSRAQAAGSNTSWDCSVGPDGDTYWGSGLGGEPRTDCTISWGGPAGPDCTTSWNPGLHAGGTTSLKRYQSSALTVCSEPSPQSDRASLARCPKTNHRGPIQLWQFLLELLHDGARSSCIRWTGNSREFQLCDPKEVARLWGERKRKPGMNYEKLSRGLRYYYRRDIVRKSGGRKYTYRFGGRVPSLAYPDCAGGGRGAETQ
Summary of the method: as §1

ELF3 = target: T11, ELF3 (Homo sapiens, UniProt P78545 1-371); conditions: protein: recombinant; tags: N-terminal GST; dsDNA, one strand shown
T11 sequence: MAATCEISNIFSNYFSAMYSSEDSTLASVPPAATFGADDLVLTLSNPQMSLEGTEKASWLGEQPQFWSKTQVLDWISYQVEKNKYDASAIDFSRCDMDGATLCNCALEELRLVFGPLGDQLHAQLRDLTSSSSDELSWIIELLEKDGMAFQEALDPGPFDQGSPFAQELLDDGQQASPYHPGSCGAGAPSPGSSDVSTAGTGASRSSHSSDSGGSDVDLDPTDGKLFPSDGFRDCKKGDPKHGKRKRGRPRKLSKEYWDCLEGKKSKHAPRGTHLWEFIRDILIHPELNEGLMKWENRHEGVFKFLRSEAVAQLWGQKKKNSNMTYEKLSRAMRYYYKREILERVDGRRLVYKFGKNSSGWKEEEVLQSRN
Summary of the method: as §1

ETV1 = ETV1 (Homo sapiens, UniProt P50549 1-477); conditions: protein: recombinant; tags: N-terminal GST; dsDNA, one strand shown
Sequence of ETV1 (P50549 whole entry): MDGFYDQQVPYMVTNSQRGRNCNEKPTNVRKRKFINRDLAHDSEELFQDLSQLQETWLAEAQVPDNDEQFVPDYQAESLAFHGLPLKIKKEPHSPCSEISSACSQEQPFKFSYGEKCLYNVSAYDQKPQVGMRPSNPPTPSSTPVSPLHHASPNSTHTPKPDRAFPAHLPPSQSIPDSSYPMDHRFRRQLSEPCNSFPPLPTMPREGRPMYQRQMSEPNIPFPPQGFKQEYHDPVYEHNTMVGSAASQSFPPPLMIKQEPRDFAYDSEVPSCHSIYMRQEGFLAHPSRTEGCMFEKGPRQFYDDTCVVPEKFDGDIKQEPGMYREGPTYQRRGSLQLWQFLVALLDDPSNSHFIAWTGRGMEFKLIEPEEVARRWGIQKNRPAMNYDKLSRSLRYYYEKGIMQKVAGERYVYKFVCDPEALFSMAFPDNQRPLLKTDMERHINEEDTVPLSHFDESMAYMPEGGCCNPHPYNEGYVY
Summary of the method: as §1

GTTCCC
binding signal (FLI1): 1.36 fold enrichment (6-mer frequency, TF over GST control) | binding signal (ELK1): 1.27 fold enrichment (6-mer frequency, TF over GST control) | binding signal (GABPA): 1.33 fold enrichment (6-mer frequency, TF over GST control) | binding signal (ERG): 1.25 fold enrichment (6-mer frequency, TF over GST control) | binding signal (ELF1): 1.28 fold enrichment (6-mer frequency, TF over GST control) | binding signal (EHF): 1.28 fold enrichment (6-mer frequency, TF over GST control) | binding signal (SPI1): 1.71 fold enrichment (6-mer frequency, TF over GST control) | binding signal (SPIB): 1.37 fold enrichment (6-mer frequency, TF over GST control) | binding signal (ELK3): 1.23 fold enrichment (6-mer frequency, TF over GST control) | binding signal (FEV): 1.27 fold enrichment (6-mer frequency, TF over GST control) | binding signal (ETV5): 1.22 fold enrichment (6-mer frequency, TF over GST control) | binding signal (HSF1): 1.26 fold enrichment (6-mer frequency, TF over GST control) | binding signal (SPIC): 1.38 fold enrichment (6-mer frequency, TF over GST control) | binding signal (ELF4): 1.36 fold enrichment (6-mer frequency, TF over GST control) | binding signal (ELK4): 1.19 fold enrichment (6-mer frequency, TF over GST control) | binding signal (ETV2): 1.12 fold enrichment (6-mer frequency, TF over GST control) | binding signal (ELF3): 1.23 fold enrichment (6-mer frequency, TF over GST control) | binding signal (ETV1): 1.39 fold enrichment (6-mer frequency, TF over GST control)

Reference: PMC7862700, “An all-to-all approach to the identification of sequence-specific readers for epigenetic DNA modifications on cytosine”
